PubChem BioAssay AID598 (SRMLSC, 2007)
Hit rate of the full screen: of about 85,000 compounds, about 5,100 (6%) were called active. The full list was thinned out, with actives kept by preference. A number with no mark means an inactive call.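 The calls were made as follows: active = viability at or below 40%; inactive = viability above 40%.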

test: H69AR cell viability reduction – human, 86K library, primary screen (AID 598); details: H69AR lung tumor viability, ATP luminescence, 72 h; at 10 µM; stronger effect = lower value;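 also: multidrug resistant small cell line overexpressing MRP-1 efflux transporter; 100% = mean luminescence of untreated control wells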

| Structure (SMILES) | viability |
| --- | --- |
| CCn1c(/C=C/c2ccc([N+](=O)[O-])o2)nc2ccccc2c1=O | 6.55% (active) |
| Cc1cccc(NC(=O)CSc2nnc(-c3ccco3)o2)c1 | 96.2% |
| O=C(CC12CC3CC(CC(C3)C1)C2)Nc1ccc2c(c1)COC2=O | 90.9% |
| O=C(NCc1ccco1)c1ccc(Cn2c(=O)c3sccc3n(Cc3ccc(F)cc3)c2=O)cc1 | 82.3% |
| C=C(C)CNC(=S)/N=c1\scc(C)n1CC | 91.2% |
| COc1ccc(C2CC(c3cccs3)=Nc3ccccc3S2)cc1OC (stereo not given) | 20.8% (active) |
| O=C(c1cc(-c2cccs2)on1)N1CCCCC1 | 97.2% |
| O=C(NCc1ccco1)c1nc(-c2ccccc2)n(-c2ccccc2)n1 | 75% |
| Cc1ccc(SCC(=O)c2cc(C)c(OC(=S)N(C)C)c(C)c2)cc1 | 64.6% |
| Cc1nnc(NCCO)c2ccccc12 | 89.8% |
| c1ccc2c(c1)C(=NC1CCCCC1)NC2=NC1CCCCC1 | 15.9% (active) |
| COc1ccc(C(=O)Nc2ccc(CN3CCOCC3)cc2)cc1 | 98.4% |
| O=S(=O)(NC1CCCCC1)c1ccc(F)c2ccccc12 | 86.6% |
| CC1CCN(S(=O)(=O)c2ccc(S(=O)(=O)NCc3ccco3)cc2)CC1 | 75.4% |
| CCCCn1c(SCC(=O)NCCc2ccc(OC)c(OC)c2)nc2c1c(=O)n(C)c(=O)n2C | 86.6% |
| N#CC1=C(N)N(c2ccccc2)C2=C(C(=O)CCC2)C1c1ccccc1 (stereo not given) | 40.4% |
| CC(=O)N1CCN(c2cccc(C)c2C)CC1 | 107% |
| COc1ccc(CC(=O)Nc2ccc(-c3nnc(-c4ccccc4)o3)cc2)cc1 | 58.1% |
| O=C(NCc1ccccc1Cl)c1csc2c1CCCCC2 | 97.3% |
| CC1=NN(c2cccc(Cl)c2)C(=O)C12CC(C)=C(C)CS2 (stereo not given) | 26.9% (active) |
| Cc1ccc(S(=O)(=O)NC(=O)COc2ccccc2C)cc1 | 97.9% |
| COc1cccc(OCCOc2cccc(/C=N/n3cnnc3)c2)c1 | 84.3% |
| O=C(NCCc1ccccc1)c1ccc(OCCOc2ccccc2)cc1 | 87.8% |
| CCCn1c(=O)c2ccccc2n2c(SCC(=O)/C(C#N)=C(\C)N)nnc12 | 79.8% |
| Cc1c(Br)cc(C(=O)N2CCCCCC2)c(C)c1C | 85.9% |

| Structure (SMILES) | viability |
| --- | --- |
| CC(=O)c1cccc(NC(=O)C2CCCN2S(=O)(=O)c2cccc3nsnc23)c1 (stereo not given) | 88.1% |
| Cc1nc(NC(=O)CN(C)S(=O)(=O)c2ccc(Cl)cc2)sc1C | 61.4% |
| C/C(=N\NC(=O)c1ccc(C)cc1)C1C(=O)c2ccccc2C1=O | 78.5% |
| CCN(CC)C(=O)CN(c1cccc(OC)c1)S(=O)(=O)c1ccc(C)cc1 | 82.3% |
| CCOC(=O)NCc1ccc2c(c1)OCO2 | 113% |
| O=C(CSc1nnnn1-c1ccccc1)NCc1ccco1 | 80% |
| Cc1cccc2c1N(CC(=O)OC(C)C)C(=O)C2=O | 71.7% |
| CCCNC(=O)c1ccc(Cl)c(Cl)c1 | 96% |
| Cc1cc(C)c(S(=O)(=O)N2C=CC(C(F)(F)F)=NCC2)c(C)c1 | 109% |
| N#Cc1c(NC(=O)CSc2nc3ccccc3c(=O)n2Cc2ccco2)sc2c1CCCC2 | 3.86% (active) |
| CC/C(O)=N\S(=O)(=O)c1ccc(N=NN(C)C)cc1 | 85.7% |
| CCCCC(=O)Nc1ccc(C(=O)NCCCn2ccnc2)cc1 | 7.32% (active) |
| CCOC(=O)N1CCC(NC(=O)c2ccc3nc(N4CCOCC4)sc3c2)CC1 | 95.7% |
| COC(=O)c1cc(Cl)c(NC(=O)c2ccco2)cc1OC | 94% |
| COc1ccc(CN2CCCCC2C)cc1OC (stereo not given) | 105% |
| Clc1ccc(C2=CSC3=Nc4cccc5cccc(c45)N23)cc1 | 27.7% (active) |
| CCOc1cccc(-c2nnc3sc(COc4ccc(OC)cc4)nn23)c1 | 51.3% |
| c1ccc(-n2ncc3c2ncn2c(C4CCCCC4)nnc32)cc1 | 105% |
| CC1(C)NC(=O)N(CCCCSc2ccc(Cl)cc2)C1=O | 79% |
| CCOC(=O)N1CCC(Nc2c(NCCCN3CCN(CC)CC3)c(=O)c2=O)CC1 | 112% |
| COc1ccc(CCn2c(-c3ccco3)nc3nc4ccccc4nc32)cc1OC | 55.4% |
| Cc1ccc2c(c1)N(CC(=O)N(Cc1ccccn1)Cc1ccco1)C(=O)C(C(C)C)O2 (stereo not given) | 35% (active) |
| CCS(=O)(=O)Nc1ccc(C2=NN(S(=O)(=O)c3ccc(F)cc3)C(c3ccco3)C2)cc1 (stereo not given) | 81.9% |
| O=S(=O)(c1ccc(Br)cc1)n1ccc2ccccc21 | 8.36% (active) |
| CC(C)Cn1cnc2c1c(=O)n(CC(O)c1ccccc1)c(=O)n2CC(C)C (stereo not given) | 28% (active) |

| Structure (SMILES) | viability |
| --- | --- |
| COC(=O)c1c(NC(=O)CSc2nncs2)sc2c1CCCCC2 | 50.8% |
| COCCNC(=O)C(c1ccc(C)o1)N(Cc1cccs1)C(=O)c1snc(C(N)=O)c1N (stereo not given) | 91.2% |
| CCOc1ccc(N(CC(=O)OC)S(=O)(=O)c2c(C)noc2C)cc1 | 96.6% |
| COc1ccc(Nc2ncc(C(=O)N3CCN(c4ccccc4OC)CC3)c3ccccc23)cc1 | 80.8% |
| COc1ccc(C(=O)NC(=O)CSc2nnc(-c3ccco3)n2-c2ccccc2)cc1 | 95.2% |
| COC(=O)Nc1nc2ccc(Sc3ccccc3)cc2[nH]1 | 17.5% (active) |
| CCCc1nc2scc(-c3ccc(C)cc3)c2c(=O)n1N | 46.1% |
| CC1=CC(C)(C)Nc2ccc(OC(=O)C(Cc3ccccc3)N3C(=O)C4CCCCC4C3=O)cc21 (stereo not given) | 80.3% |
| COC(=O)c1ccc(/C=N\n2c(C)nnc2C)cc1 | 99.6% |
| COC(=O)Cn1c2ccc(C)cc2c2nc(C)sc21 | 98.6% |
| Cc1cccc(N2CCN(S(=O)(=O)c3ccc4[nH]c(=O)c(=O)[nH]c4c3)CC2C)c1 (stereo not given) | 98.9% |
| O=C(c1cc2c(s1)CCC2)N1CCN(c2ccccc2)CC1 | 39.4% (active) |
| O=C1C2C3C=CC(C4CC34)C2C(=O)N1/N=C/c1ccc(-c2ccccc2[N+](=O)[O-])o1 (stereo not given) | 86.5% |
| CCOC(=O)c1sc(=S)n2c1[nH]c(=O)c1ccc(C(=O)OC)cc12 | 36.7% (active) |
| c1ccc(Nc2n[nH]nc2-c2ccccc2)cc1 | 94.2% |
| COc1cc(OC)c(-n2c(C)cc(C=O)c2C)cc1Cl | 104% |
| Cn1c(=O)c2cn(-c3cccc4ccccc34)cc2n(C)c1=O | 47.3% |
| O=C(c1cccc2ccccc12)N1CCN(c2ccccc2F)CC1 | 56% |
| Cc1cccc(N(CC(=O)N2CCOCC2)S(C)(=O)=O)c1 | 98% |
| O=C1C=C(c2ccc(Cl)cc2)C(=O)N1Nc1ccccc1 | 1.17% (active) |
| COc1ccc(-n2ncc3c(N4CCCc5ccccc54)ncnc32)cc1 | 100% |
| COc1ccccc1C(c1nnnn1C(C)(C)C)N1CCN(Cc2ccccc2)CC1 (stereo not given) | 85.2% |
| CCCCn1c(SCC(=O)N2CCC(C(=O)OCC)CC2)nc2cc(S(N)(=O)=O)ccc21 | 48.4% |
| CCCCc1nc2ccccc2c(=O)n1NC(=O)c1c(O)c2cccc3c2n(c1=O)CC3 | 70.7% |
| NC(=O)c1sc2nc3c(c(-c4ccccc4)c2c1N)CCC3 | 73.2% |

| Structure (SMILES) | viability |
| --- | --- |
| Cc1cccc(NC(=O)C2CC(=O)OC23CCCC3)c1 (stereo not given) | 102% |
| CC1CC2=C(CC1/C=N/NC(N)=S)C(C)(C)CCC2 (stereo not given) | 2.3% (active) |
| Cn1c(-c2sc3cc(C(F)(F)F)cnc3c2-c2ccccc2)n[nH]c1=S | 92.5% |
| CCOCCn1c(C(C)C)nc2ccccc21 | 102% |
| CS(=O)(=O)N(CC(=O)Nc1ccc(Cl)c(Cl)c1)C1CCCCC1 | 16.6% (active) |
| O=C(NCCN1CCN(Cc2ccccc2)CC1)c1cc2c(=O)[nH]c3ccccc3c2s1 | 1.91% (active) |
| CC(=O)Nc1ccc(NC(=O)CSCc2cnn(-c3ccccc3)c2-n2cccc2)cc1 | 87.6% |
| Cn1cnc([N+](=O)[O-])c1Nc1ccccc1O | 100% |
| CC(=O)c1cccc(NC(=O)Nc2ccc(C)cc2)c1 | 95.3% |
| Cc1nc(NC(=O)C2CCCCC2)sc1C | 91.5% |
| Cc1cccc(-c2noc(-c3ccc(F)cc3)n2)c1 | 91.5% |
| CCOC(=O)C1=C(C)N=c2s/c(=C\C(=O)OC)c(=O)n2C1c1ccc(OC)cc1 (stereo not given) | 10.6% (active) |
| COC(=O)c1sc(NC(=O)c2ccc(OC)cc2OC)nc1C | 69.8% |
| CC(Nc1nc(N2CCCC2)nc2ccccc12)c1ccccc1 (stereo not given) | 12.4% (active) |
| COCc1[nH][nH]c(=O)c1C=Nc1ccc(F)cc1F | 96.8% |
| COC(=O)c1cc(NC(=O)C2C3C=CC(C3)C2C(=O)O)cc(C(=O)OC)c1 (stereo not given) | 94.8% |
| COc1ccc(CNCCCO)cc1OC | 111% |
| Cc1noc(COc2ccccc2OCc2onc(C)c2Cl)c1Cl | 93.3% |
| Cc1ccc(-n2ncc3c(=O)n(-c4ccc(C)c(C)c4)c(-c4ccco4)nc32)cc1 | 31.3% (active) |
| O=C(Cc1ccc(-n2c(=O)c3sccc3n(Cc3ccc(F)cc3)c2=O)cc1)NCc1ccco1 | 51% |
| CC(Sc1nc2ccccc2c(=O)n1Cc1ccco1)C(=O)c1ccccc1 (stereo not given) | 77.2% |
| O=C(CCCn1c(SCC(=O)c2ccccc2)nc2ccccc2c1=O)NCC1CCCO1 (stereo not given) | 76.5% |
| O=C(O)[C@@H]1CCCN1c1ncnc2sc3c(c12)CCC3 | 86.5% |
| COc1ccc(C(C#N)Nc2ccccc2C)cc1 (stereo not given) | 88.9% |
| Cn1ccs/c1=N\S(=O)(=O)c1ccc(C(C)(C)C)cc1 | 89.4% |
